This is part of a sample that, as a whole, favours compounds with a hit. Of some 79,000 tested, about 15% had one in any assay. Active and inactive are the calls of the source. No stated cut-off is given here; in the data, active means growth inhibition above about 70%; inactive means the rest.
Key:
[1] = NCI Yeast Anticancer Drug Screen. Data for the rad52 strain (AID 147);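 further: 0% = growth of vehicle-treated control cultures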; details: S. cerevisiae rad52 mutant growth inhibition, stronger effect = higher value
In short: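 Measured: yeast growth inhibition. System: strain with a defined DNA damage repair alteration. Reference: vehicle-treated control cultures.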

[2] = NCI Yeast Anticancer Drug Screen. Data for the wt1 strain (AID 149);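 further: 0% = growth of vehicle-treated wt1 cultures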; details: S. cerevisiae wt1 strain (SPY 50644) growth inhibition, stronger effect = higher value
In short: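 Using yeast strain wt1, compound-induced growth inhibition was determined against vehicle-treated cultures.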

[3] = NCI Yeast Anticancer Drug Screen. Data for the mgt1 strain (AID 153); details: S. cerevisiae mgt1 mutant growth inhibition, stronger effect = higher value
In short: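 After exposure of the mgt1 yeast mutant to compound, growth was measured and reported as inhibition compared with vehicle controls.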

[4] = NCI Yeast Anticancer Drug Screen. Data for the rad50 strain (AID 155);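 further: 0% = growth of vehicle-only cultures of the same strain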; details: S. cerevisiae rad50 strain growth inhibition, stronger effect = higher value
In short: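 Relative growth inhibition (compound vs vehicle) was measured in yeast with a defined repair-gene alteration.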

[5] = NCI Yeast Anticancer Drug Screen. Data for the mec2-1 strain (AID 157); details: S. cerevisiae mec2-1 strain, stronger effect = higher value
In short: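 Test agents were screened against the mec2-1 yeast strain, with defined DNA repair or cell cycle alteration. Growth was scored as inhibition against vehicle-only controls.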

[6] = NCI Yeast Anticancer Drug Screen. Data for the rad14 strain (AID 159);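 further: 0% = growth of vehicle-treated control cultures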; details: S. cerevisiae rad14 strain growth inhibition, stronger effect = higher value
In short: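 Screen for anticancer potential: a yeast strain altered in DNA damage repair is grown with compound, and reduced growth is quantified against vehicle controls.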

[7] = NCI Yeast Anticancer Drug Screen. Data for the sgs1 mgt1 strain (AID 161);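 further: 0% = growth of cultures given vehicle only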; details: S. cerevisiae sgs1 mgt1 strain, stronger effect = higher value
In short: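 Mutant yeast exposed to compound; growth scored against vehicle-only wells.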

[8] = NCI Yeast Anticancer Drug Screen. Data for the CLN2oe strain (AID 163);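 further: 0% = growth of vehicle-only control cultures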; details: S. cerevisiae CLN2oe strain, stronger effect = higher value
In short: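 Here, growth inhibition in a cell-cycle-altered yeast strain after compound exposure was quantified against vehicle control growth.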

[9] = NCI Yeast Anticancer Drug Screen. Data for the cln2 rad14 strain (AID 165);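 further: 0% = growth equal to vehicle treated cultures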; details: S. cerevisiae cln2 rad14 strain, stronger effect = higher value
In short: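 Growth of compound-exposed yeast (cln2 rad14 genotype) measured and expressed as inhibition relative to vehicle.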

[10] = NCI Yeast Anticancer Drug Screen. Data for the bub3 strain (AID 167); details: S. cerevisiae bub3 mutant strain, stronger effect = higher value
In short: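 Screening used yeast with an engineered genetic alteration affecting cell cycle control. Compound-exposed cultures were compared with vehicle cultures, and reduced growth was taken as inhibition.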

[11] = NCI Yeast Anticancer Drug Screen. Data for the wt2 strain (AID 169);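 further: 0% = growth of vehicle-treated yeast cultures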; details: S. cerevisiae wt2 strain growth inhibition, stronger effect = higher value
In short: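 Genetically defined yeast strains from a DNA-repair/cell-cycle panel were used. Compound-exposed yeast growth was measured, and the inhibition was calculated relative to vehicle treatment.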

[12] = NCI Yeast Anticancer Drug Screen. Data for the sgs1 strain (AID 173);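 further: 0% = growth of vehicle-only control cultures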; details: S. cerevisiae sgs1 mutant, stronger effect = higher value
In short: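 Relative growth inhibition, referenced to vehicle, was determined in a yeast strain with a defined alteration affecting DNA damage repair or cell cycle control after compound exposure.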

[13] = NCI Yeast Anticancer Drug Screen. Data for the mlh1 rad18 strain (AID 175); details: S. cerevisiae mlh1 rad18 strain growth inhibition, stronger effect = higher value
In short: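 In this whole-cell yeast screen, a strain with altered DNA damage repair is challenged with compound, and its growth is measured against matched vehicle-treated controls.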

[14] = NCI Yeast Anticancer Drug Screen. Data for the rad18 strain (AID 177); details: S. cerevisiae rad18 mutant growth inhibition, stronger effect = higher value
In short: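 Screen uses a yeast strain with a defined lesion in DNA damage repair; compound effect is read as loss of growth compared to untreated vehicle cultures.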

[15] = NCI Yeast Anticancer Drug Screen. Data for the mlh1 strain (AID 171);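 further: 0% = growth of vehicle-treated control cultures of the same strain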; details: S. cerevisiae mlh1 strain growth inhibition, stronger effect = higher value
In short: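 Here the genetically defined yeast mutant is grown with each compound, and the extent to which its growth falls below that of vehicle-exposed cells is reported.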

[16] = NCI Yeast Anticancer Drug Screen. Data for the rad50EPP+ strain (AID 151);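 further: 0% = growth of vehicle-treated control cultures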; details: S. cerevisiae rad50 mutant strain, stronger effect = higher value
In short: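 One strain with a rad50 alteration (rad50EPP+) was compound-treated, its growth then compared to that of vehicle controls.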

[17] = at 5.0 µM (retest, dose inferred, filed as 0.5)
[18] = at 50.0 µM (retest, dose inferred, filed as 5.0)

Measured: growth inhibition

CC/C(=C(\c1ccccc1)c1ccc(OCCN(C)C)cc1)c1ccccc1
inactive: [1]; at 1.2 µM 15% | [1]; at 3.7 µM 11% | [1]; at 11.0 µM 38% | [2]; at 1.2 µM 8% | [2]; at 3.7 µM -8% | [2]; at 11.0 µM 22% | [2]; at 100.0 µM 50% | [3]; at 1.2 µM 7% | [3]; at 3.7 µM 8% | [4]; at 1.2 µM 9% | [4]; at 3.7 µM 21% | [4]; [17] 44% | [4]; at 11.0 µM 64% | [5]; at 1.2 µM -9% | [5]; at 3.7 µM -11% | [5]; [17] 46% | [5]; at 11.0 µM 46% | [6]; at 1.2 µM -26% | [6]; at 3.7 µM -9% | [7]; [17] -12% | [8]; at 1.2 µM 4% | [8]; at 3.7 µM 14% | [9]; [17] 30% | [10]; at 1.2 µM 5% | [10]; at 3.7 µM 10% | [10]; [17] 24% | [10]; at 11.0 µM 38% | [11]; at 1.2 µM -9% | [11]; at 3.7 µM -15% | [11]; at 11.0 µM 55% | [12]; at 1.2 µM 0% | [12]; at 3.7 µM 1% | [13]; [17] 46% | [13]; at 50.0 µM 40.4% | [14]; at 1.2 µM 13% | [14]; at 3.7 µM 12%
active: [1]; at 33.0 µM 98% | [1]; at 100.0 µM 98% | [2]; at 33.0 µM 98% | [3]; at 11.0 µM 94% | [3]; at 33.0 µM 98% | [3]; at 100.0 µM 97% | [4]; at 33.0 µM 98% | [4]; [18] 99% | [4]; at 50.0 µM 90% | [4]; at 100.0 µM 97% | [5]; at 33.0 µM 98% | [5]; [18] 99% | [5]; at 50.0 µM 93.4% | [5]; at 100.0 µM 97% | [6]; at 11.0 µM 89% | [6]; at 33.0 µM 97% | [6]; at 100.0 µM 96% | [7]; [18] 98% | [7]; at 50.0 µM 92.8% | [8]; at 11.0 µM 82% | [8]; at 33.0 µM 98% | [8]; at 100.0 µM 97% | [9]; [18] 99% | [9]; at 50.0 µM 92% | [10]; at 33.0 µM 98% | [10]; [18] 92% | [10]; at 50.0 µM 91.5% | [10]; at 100.0 µM 98% | [11]; at 33.0 µM 98% | [11]; at 100.0 µM 97% | [12]; at 11.0 µM 84% | [12]; at 33.0 µM 97% | [12]; at 100.0 µM 97% | [13]; [18] 99% | [14]; at 11.0 µM 71% | [14]; at 33.0 µM 98% | [14]; at 100.0 µM 98%

CC(=O)[O][Bi]([c]1ccccc1)[c]1ccccc1
inactive: [1]; at 1.2 µM 31% | [1]; at 3.7 µM 41% | [2]; at 1.2 µM 2% | [2]; at 3.7 µM 11% | [2]; at 11.0 µM 23% | [4]; at 1.2 µM 36% | [4]; at 3.7 µM 42% | [4]; [17] 27% | [5]; at 1.2 µM 29% | [5]; at 3.7 µM 30% | [5]; [17] 19% | [5]; at 11.0 µM 40% | [6]; at 1.2 µM 39% | [6]; at 3.7 µM 35% | [6]; at 11.0 µM 64% | [7]; [17] 6% | [8]; at 1.2 µM 22% | [8]; at 3.7 µM 16% | [8]; at 11.0 µM 31% | [9]; [17] 7% | [10]; at 1.2 µM 15% | [10]; at 3.7 µM 13% | [10]; [17] 22% | [10]; at 11.0 µM 56% | [11]; at 1.2 µM 4% | [11]; at 3.7 µM 4% | [15]; at 1.2 µM 28% | [15]; at 3.7 µM 30% | [15]; at 11.0 µM 40% | [12]; at 1.2 µM 28% | [12]; at 3.7 µM 30% | [12]; at 11.0 µM 46% | [13]; [17] 42% | [14]; at 1.2 µM 15% | [14]; at 3.7 µM 30%
active: [1]; at 11.0 µM 72% | [1]; at 33.0 µM 91% | [1]; at 100.0 µM 94% | [2]; at 33.0 µM 90% | [2]; at 100.0 µM 94% | [4]; at 11.0 µM 73% | [4]; at 33.0 µM 95% | [4]; [18] 94% | [4]; at 50.0 µM 86% | [4]; at 100.0 µM 95% | [5]; at 33.0 µM 90% | [5]; [18] 95% | [5]; at 50.0 µM 89.5% | [5]; at 100.0 µM 95% | [6]; at 33.0 µM 95% | [6]; at 100.0 µM 96% | [7]; [18] 96% | [7]; at 50.0 µM 86.5% | [8]; at 33.0 µM 80% | [8]; at 100.0 µM 91% | [9]; [18] 95% | [9]; at 50.0 µM 84.7% | [10]; at 33.0 µM 91% | [10]; [18] 96% | [10]; at 50.0 µM 83.2% | [10]; at 100.0 µM 94% | [11]; at 11.0 µM 79% | [11]; at 33.0 µM 96% | [11]; at 100.0 µM 96% | [15]; at 33.0 µM 89% | [15]; at 100.0 µM 95% | [12]; at 33.0 µM 88% | [12]; at 100.0 µM 95% | [13]; [18] 93% | [13]; at 50.0 µM 91% | [14]; at 11.0 µM 72% | [14]; at 33.0 µM 91% | [14]; at 100.0 µM 94%

CCCS(=O)(=O)Nc1ccc(Nc2c3ccccc3nc3ccccc23)c(OC)c1
inactive: [1]; at 1.2 µM 20% | [1]; at 3.7 µM 64% | [2]; at 1.2 µM -70% | [2]; at 3.7 µM -55% | [2]; at 11.0 µM -64% | [2]; at 33.0 µM -35% | [2]; at 100.0 µM 66% | [16]; at 1.2 µM -32% | [16]; at 3.7 µM -21% | [16]; at 11.0 µM -20% | [16]; at 33.0 µM 16% | [16]; at 100.0 µM 69% | [4]; at 1.2 µM 14% | [4]; at 3.7 µM 59% | [4]; at 50.0 µM 7.1% | [5]; at 1.2 µM -59% | [5]; at 3.7 µM -88% | [5]; [17] 2% | [5]; at 11.0 µM -60% | [5]; at 33.0 µM 33% | [5]; at 50.0 µM 12.8% | [6]; at 1.2 µM -62% | [6]; at 3.7 µM -61% | [6]; at 11.0 µM -43% | [6]; at 33.0 µM -16% | [6]; at 100.0 µM 66% | [7]; [17] 36% | [8]; at 1.2 µM -9% | [8]; at 3.7 µM -14% | [8]; at 11.0 µM -11% | [8]; at 33.0 µM 21% | [8]; at 100.0 µM 67% | [9]; [17] 34% | [9]; at 50.0 µM 52% | [10]; at 1.2 µM -67% | [10]; at 3.7 µM -49% | [10]; [17] 40% | [10]; at 11.0 µM -45% | [10]; at 33.0 µM -16% | [10]; at 50.0 µM 37.6% | [10]; at 100.0 µM 65% | [15]; at 1.2 µM -85% | [15]; at 3.7 µM -74% | [15]; at 11.0 µM -45% | [15]; at 33.0 µM 9% | [13]; [17] 66% | [13]; at 50.0 µM 29.4% | [14]; at 1.2 µM -58% | [14]; at 3.7 µM -63% | [14]; at 11.0 µM -43% | [14]; at 33.0 µM -10%
active: [1]; at 11.0 µM 82% | [1]; at 33.0 µM 87% | [1]; at 100.0 µM 93% | [4]; [17] 79% | [4]; at 11.0 µM 84% | [4]; at 33.0 µM 90% | [4]; [18] 98% | [4]; at 100.0 µM 91% | [5]; [18] 99% | [5]; at 100.0 µM 85% | [7]; [18] 99% | [7]; at 50.0 µM 82.8% | [9]; [18] 98% | [10]; [18] 98% | [15]; at 100.0 µM 74% | [13]; [18] 98% | [14]; at 100.0 µM 75%

— PubChem BioAssay (NCI)
